Dicer processing: human Dicer pre-microRNA cleavage inhibition. z-score at 25 µM. 47,000 tested, 6% active. cat-ELCCA pre-miR-21 Dicer processing, chemiluminescence; hits give high values; in the data active means z-score above about 3, passing the limit was not always enough;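 further: plate controls were vehicle for no effect and no enzyme for full effect; higher signal means more uncleaved substrate so more Dicer inhibition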
Target sequence (Q9UPY3 whole entry, looked up): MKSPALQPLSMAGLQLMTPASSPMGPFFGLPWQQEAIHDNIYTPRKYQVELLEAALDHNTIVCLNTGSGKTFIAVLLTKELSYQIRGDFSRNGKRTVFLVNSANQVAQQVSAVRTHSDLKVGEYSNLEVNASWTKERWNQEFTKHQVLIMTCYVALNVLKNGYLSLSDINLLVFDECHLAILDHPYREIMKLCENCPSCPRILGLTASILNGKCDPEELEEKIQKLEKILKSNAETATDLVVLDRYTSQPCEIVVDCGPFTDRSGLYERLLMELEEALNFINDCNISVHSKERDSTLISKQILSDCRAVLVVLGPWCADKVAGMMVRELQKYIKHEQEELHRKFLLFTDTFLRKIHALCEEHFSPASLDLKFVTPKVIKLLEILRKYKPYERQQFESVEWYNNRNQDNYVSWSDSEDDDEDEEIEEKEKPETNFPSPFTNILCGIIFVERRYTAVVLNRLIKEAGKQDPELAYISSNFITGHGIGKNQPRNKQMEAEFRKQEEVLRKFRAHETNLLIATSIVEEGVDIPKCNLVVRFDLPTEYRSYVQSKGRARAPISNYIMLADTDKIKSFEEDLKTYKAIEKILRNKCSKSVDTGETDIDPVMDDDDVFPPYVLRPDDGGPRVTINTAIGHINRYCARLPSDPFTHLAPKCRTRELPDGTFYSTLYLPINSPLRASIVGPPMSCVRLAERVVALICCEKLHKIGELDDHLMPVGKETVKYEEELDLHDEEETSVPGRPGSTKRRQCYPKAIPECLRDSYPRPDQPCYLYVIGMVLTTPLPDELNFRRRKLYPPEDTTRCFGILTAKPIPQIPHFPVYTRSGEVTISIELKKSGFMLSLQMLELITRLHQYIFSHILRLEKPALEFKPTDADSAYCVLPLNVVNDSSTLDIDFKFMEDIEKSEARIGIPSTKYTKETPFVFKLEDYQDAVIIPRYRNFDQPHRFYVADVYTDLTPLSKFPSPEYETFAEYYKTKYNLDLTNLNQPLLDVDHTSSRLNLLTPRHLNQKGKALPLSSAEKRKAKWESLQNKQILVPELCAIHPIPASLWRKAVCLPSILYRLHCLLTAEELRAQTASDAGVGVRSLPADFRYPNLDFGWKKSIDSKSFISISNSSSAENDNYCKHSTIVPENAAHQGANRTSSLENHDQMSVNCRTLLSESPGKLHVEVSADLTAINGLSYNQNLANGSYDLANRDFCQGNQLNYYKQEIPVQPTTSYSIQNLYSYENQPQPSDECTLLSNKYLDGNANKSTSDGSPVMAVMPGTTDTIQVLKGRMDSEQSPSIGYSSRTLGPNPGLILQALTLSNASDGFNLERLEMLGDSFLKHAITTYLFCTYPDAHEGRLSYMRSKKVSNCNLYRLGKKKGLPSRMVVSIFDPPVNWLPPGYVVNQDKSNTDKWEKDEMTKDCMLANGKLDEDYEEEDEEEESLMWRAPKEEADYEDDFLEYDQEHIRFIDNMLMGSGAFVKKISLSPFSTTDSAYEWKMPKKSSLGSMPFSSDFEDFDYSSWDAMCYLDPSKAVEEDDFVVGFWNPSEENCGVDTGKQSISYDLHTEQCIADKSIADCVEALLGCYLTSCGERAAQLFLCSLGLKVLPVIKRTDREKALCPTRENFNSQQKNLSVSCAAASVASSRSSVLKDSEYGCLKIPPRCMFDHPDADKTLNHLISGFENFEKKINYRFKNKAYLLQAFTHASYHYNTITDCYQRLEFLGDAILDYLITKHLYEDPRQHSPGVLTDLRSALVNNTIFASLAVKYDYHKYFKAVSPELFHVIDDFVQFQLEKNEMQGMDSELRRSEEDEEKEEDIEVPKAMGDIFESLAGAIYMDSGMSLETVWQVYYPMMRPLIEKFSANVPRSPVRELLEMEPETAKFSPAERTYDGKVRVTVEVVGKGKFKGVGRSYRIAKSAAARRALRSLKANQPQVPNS
Starred values were filed as active, the others as inactive. The full list was thinned out, with hits kept by preference.

SMILES	Dicer processing
CCOC(=O)C1C2C=CC3(CN(c4ccccc4Cl)C(=O)C13)O2 (stereo unspecified)	0.16
CC1(C)Cc2c(c(N3CCOCC3)nc3sc4c(=O)n(-c5ccc(Cl)cc5)cnc4c23)CO1	0.66
Cc1cc(C)nc(SCC(=O)c2ccc(O)c(O)c2)n1	3.1*
O=c1ccn2c(n1)OC1[C@@H](O)[C@@H](CO)O[C@H]12 (stereo partly specified)	1.6
CCOC(=O)CNC(=O)c1ccccc1	2.8
CCOc1cc(C2C(C(=O)OC3CCCCC3)=C(C)NC3=C2C(=O)CC(C)(C)C3)ccc1OC(C)=O (stereo unspecified)	5.4*
O=C1c2oc3ccccc3c(=O)c2C(c2cccc(Br)c2)N1c1ccccn1 (stereo unspecified)	0.01
COc1ccccc1NC(=O)Nc1ccccc1OC	12
CCOC(=O)c1c(NC(=O)c2cccs2)sc(C(=O)Nc2ccc3c(c2)OCO3)c1C	0.23
CC(=O)OC[C@H]1O[C@@H](n2cnc3c(N)ncnc32)[C@@H]2OC(C)(C)O[C@@H]21	0.05
CCOC(=O)C1=C(C)NC2=C(C(=O)CCC2)C1c1ccc(OC)c(OC)c1 (stereo unspecified)	-0.59
COCCN1CN=C(NS(=O)(=O)c2ccc(C)cc2)NC1	0.48
COc1ccc(S(=O)(=O)N2CCSC2c2ccccc2OC)cc1 (stereo unspecified)	0.65
FC(F)(F)c1oc(-c2ccc(Cl)cc2)cc1-c1nc(-c2cccs2)no1	-0.18
S=C(Nc1ccccc1)Nc1ccc(C2CC2(Cl)Cl)cc1 (stereo unspecified)	0.72
CCOC(=O)C(O)(NC(=O)c1c(F)cccc1F)C(F)(F)F (stereo unspecified)	-2.1
Cc1ccccc1-c1nc2ccccc2[nH]1	4.5
CCCOC(=O)CN1C(=O)C2C3c4ccccc4C(c4ccccc43)C2C1=O (stereo unspecified)	-0.55
CCOc1ccc(N(C)S(=O)(=O)c2ccc(Cl)cc2)cc1	3.1*
CCOC(CN(c1ccc(F)cc1)S(=O)(=O)c1ccc(F)cc1F)OCC	-2.1
CCN1CCN(Cc2c(C)[nH]c3ccc(C)cc3c2=O)CC1	1.2
O=C(c1cnn2c(C(F)F)cc(-c3ccccc3)nc12)N1CCCc2ccccc21	-1.5
O=C(Oc1ccc(Cl)c2cccnc12)c1cccnc1	3.5*
Cc1cc(CSC(=N)N)c(C)cc1CSC(=N)N	-7.9
O=C(Cn1c(NCCO)nc2ccccc21)c1ccc(Cl)cc1	1.8
SMILES	Dicer processing
Cc1cc(Br)c(NC(=S)NNc2ccccc2)c(Br)c1	3.9
CSc1ncc(C#N)c2nc(-c3ccc(N(C)C)cc3)nn12	-0.81
CC(C)Cc1ccc(C(C)C(=O)O/N=C(\N)c2ccc(C(F)(F)F)cc2)cc1 (stereo unspecified)	3.2*
CCCOc1ccc(C2c3c(oc4ccccc4c3=O)C(=O)N2c2ccc(C)cn2)cc1 (stereo unspecified)	2.5
Cc1ccc(CC2CC(=O)N(c3ccccn3)C2=O)cc1 (stereo unspecified)	-0.76
O=[N+]([O-])c1cc(C2SCCS2)ccc1Sc1ccc(C(F)(F)F)cn1	1.4
CC(C)(C)CC(=O)Nc1nc2c(s1)C(=O)CC(C)(C)C2	-0.49
COc1cc(/C=N/NC(=S)NCCc2ccccc2)cc(OC)c1OC	-0.71
O=C(NC(=S)NN1CCCCC1)c1csc([N+](=O)[O-])c1	2.2
O=C1C2C(c3ccc(F)cc3)OC3(C(=O)c4ccccc4C3=O)C2C(=O)N1Cc1ccc(Cl)cc1 (stereo unspecified)	-1.2
O=C1CC(Nc2ccccc2)C(=O)N1c1ccc(N2CCOCC2)cc1 (stereo unspecified)	-0.25
CSc1ccccc1NC(=O)c1nn2c(c1Cl)NC(c1ccco1)CC2C(F)(F)F (stereo unspecified)	4.4*
O=C1NC(c2ccc(Cl)cc2)Nc2sc3c(c21)CCCC3 (stereo unspecified)	0.55
Cn1c(=O)n(C)c2cc(S(=O)(=O)Nc3ccc(C(=O)O)cc3)ccc21	0.33
Cn1cccc1CNCc1cccnc1	1.6
CN(C)c1ncnc2c1[nH]c1ccccc12	3.5*
CCOC(=O)c1cnn(-c2ccc(NS(=O)(=O)c3ccc(C)cc3)cc2)c1C(F)(F)F	1.1
CCN1/C(=C(/O)c2ccccc2)C(=O)c2ccccc2S1(=O)=O	0.47
Cc1csc(-c2cn(C(C)C)c(=O)n(Cc3ccccc3)c2=O)n1	-0.87
CCOc1ccc(/C(O)=C2/C(=O)C(=O)N(CCCN(C)C)C23C(=O)N(CC)c2ccccc23)cc1 (stereo unspecified)	-0.29
COC(=O)c1ccc(S(=O)(=O)Nc2ccc(N3CCOCC3)cc2)n1C	3.6*
COc1ccccc1-n1c(SCC(N)=O)nc2c(c1=O)C1(CCCCC1)Cc1ccccc1-2	3.2*
COC(=O)c1c(C)nn(-c2ccccn2)c1-c1cc(C)on1	0.6
COC(=O)C1=C(C)NC2=C(C(=O)CC(c3ccccc3Cl)C2)C1c1ccc(Br)cc1 (stereo unspecified)	-4.4
CCCC(=O)N1c2cc(C)ccc2C(=C2SC(C(=O)OC)=C(C(=O)OC)S2)C(=S)C1(C)C	2
SMILES	Dicer processing
Cc1cccc(Cl)c1/C=N/Nc1ccc(-c2csnn2)cc1	47
CSC(N)=Nc1cc(C)c(C)cc1C	1.4
Cc1cc(C)nc(Nc2nc3ccccc3[nH]2)n1	3.7*
CCO/C=C1\C(=O)N(c2ccccc2)C(=O)c2cc(OC)ccc21	3.3*
COc1ccc(OCc2nnc(NC(=O)Nc3ccccc3F)s2)cc1	2.1
Cc1ccc2ccc(C(Nc3ccccn3)c3cccs3)c(O)c2n1 (stereo unspecified)	2.8
O=C(O)c1c[nH]c2ccc(S(=O)(=O)N3CCCCC3c3cccnc3)cc2c1=O (stereo unspecified)	-0.57
Cc1csc(NC(=O)Nc2cc(C(F)(F)F)cc(C(F)(F)F)c2)c1Cl	-1.1
CC1=CC(c2ccc(Cl)cc2)n2nc(NC(=O)c3ccco3)nc2N1 (stereo unspecified)	9.8*
COC(=O)c1c(NC(=O)Nc2cccc(Cl)c2)sc2c1CCCC2	3.4*
O=C(CC(C(=O)O)C1CCCO1)NC1CCCCC1 (stereo unspecified)	-0.13
CC1(C)OC(=O)C(=CNc2ccc(Cl)cn2)C(=O)O1	0.19
COCCCn1c(-c2ccc(Cl)cc2)cc(-c2cccs2)c1-c1ccccc1	3.3*
O=C1CC(c2cccs2)c2c(-c3ccccc3)nn(-c3ccccc3)c2N1 (stereo unspecified)	0.79
Nc1ccccc1NC(=S)Nc1ccccc1C(F)(F)F	1.8
O=C1/C(=C/c2ccc(-c3cc(C(F)(F)F)cc(C(F)(F)F)c3)o2)Cc2ccccc21	0.1
O=C(Nc1ccc(OC(F)F)cc1)NC1CCN(C(=O)OCc2ccccc2)CC1	-1.9
CCOC(=O)c1sc2nc3n(c(=O)c2c1C)CCCC3C(=O)OCC (stereo unspecified)	1.6
Cc1cc(C)c(S(=O)(=O)Nc2ccc(O)c(Sc3ncn[nH]3)c2)cc1C	7.3*
Cc1ccc2nc(-c3sc4ccccc4c3Cl)oc(=O)c2c1	-0.68
CC1=C(C(=O)OCCOC(C)C)C(c2ccc(C)o2)C2=C(CCCC2=O)N1 (stereo unspecified)	-0.28
Cc1ccc(/C(O)=C2/C(=O)C(=O)N(c3cccnc3)C2c2cccc(F)c2)cc1 (stereo unspecified)	-0.62
COc1ccc2nc(SCC(=O)Nc3ncc(Br)s3)[nH]c2c1	0.68
CC(C)CCN1Cc2ccccc2C1	5.1*
Cc1nn(-c2ccc(F)cc2)c(=O)c2noc(C)c12	1
SMILES	Dicer processing
O=C1/C(=C/c2ccc(Cl)cc2)N=C(c2ccccc2)N1c1ccc(F)cc1	7.9*
c1ccc(C2CC(c3ccco3)n3ncnc3N2)cc1 (stereo unspecified)	0.17
CCCS(=O)(=O)N1CCN(C(=O)c2ccco2)CC1	2.7
CCOc1ccc2noc3c2c1C(=O)c1ccccc1-3	-0.35
c1ccc(CSc2nnnn2-c2ccccc2)cc1	-1.3
O=c1oc2c(Cl)cc(NS(=O)(=O)c3ccc(F)cc3)cc2s1	9.7*

Assay outcomes (PubChem BioAssay)
